The test is described as follows: basal RPMI8226 viability, no added stimulus, profiling panel, cell-based, calcein-AM fluorescence, 48 h, PK04 Diversity Set (AID 1166).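 Further: cells grown under basal conditions without added stimulus; test concentration not given here.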 Particulars: RPMI8226 myeloma viability, higher = more signal.
For the compound `CCCC[C@@H](O)C1=C(COC)Cn2c(=O)n(-c3ccccc3)c(=O)n2[C@H]1CO`, the z-score was 0.337.

For the compound `CCN(CC)c1ccc(N2CC=CC34O[C@@H]5C=CCOC(=O)[C@@H]5[C@H]3C(=O)N(CCCO)[C@@H]4C2=O)cc1` (stereo not given in full), the z-score was 0.28.

Turning to `COCCOC(=O)N1C(=O)[C@@]2(c3cc(C#CCC(C(=O)OC)C(=O)OC)ccc31)[C@H](c1ccc(OCCO)cc1)N1[C@H](c3ccccc3)[C@H](c3ccccc3)OC(=O)[C@H]1[C@@H]2C(=O)N1CCCCCCC1`, the z-score is -0.602.

Regarding `CCOC(=O)C1=CC[C@@H](c2ccc(F)cc2)N(S(=O)(=O)c2ccc(C)cc2)[C@H]1c1ccc([N+](=O)[O-])cc1`, the z-score was 0.192.

With `COC(=O)c1c(CC[C@@H](CO)NC(=O)N[C@@H](Cc2ccccc2)Cn2cc(-c3cncn3C)nn2)oc(C(C)=O)c1C(=O)OC`, the z-score is -1.81.

With `O=C(NCCO)C1=C[C@H](Oc2ccccc2I)[C@@H](O)[C@H](NCc2ccc(F)cc2)C1`, the z-score is -1.26.

`CCCCN1CC=CC23O[C@@H]4/C=C\CCC(C)OC(=O)C4[C@H]2C(=O)N(C(C)CO)[C@@H]3C1=O` (stereo not given in full): the z-score is -0.474.

`CC(C)C[C@@H]1NC(=O)C([C@@H](C)OCc2ccccc2)NC(=O)[C@@]23C(=O)N[C@@H](Cc4ccccc4)C2[C@H](C)[C@@]2(C)O[C@H]2C3/C=C/CC/C=C/CNC1=O` (stereo not given in full): the z-score is -2.32.

Consider `COCCOC(=O)N1C(=O)[C@@]2(c3cc(C#CCCO)ccc31)[C@H](C(=O)N1CCc3cc(OC)c(OC)cc3C1)[C@H]1C(=O)O[C@H](c3ccccc3)[C@H](c3ccccc3)N1[C@@H]2c1ccccc1OCCO`, for which the z-score was 0.458.

Consider `COc1ccc([Si](C)(C)[C@H]2[C@H](CC(=O)N3Cc4ccccc4C[C@H]3CO)O[C@@]3(C(=O)N(Cc4cccc(N5C(=O)c6cccc7cccc5c67)c4)c4ccccc43)[C@@H]2C)cc1`, for which the z-score was -4.12.

As to `CN1C(=O)C2C(C1=O)C1C=C(c3ccc(CO)cc3)C2C(c2cccs2)N1C` (stereo not given), the z-score was -0.996.

Take `CC(C)CNC(=O)[C@@]1(C)c2ccccc2C(=O)N(Cc2cc(F)cc(C(F)(F)F)c2)[C@H]1c1ccc(CO)cc1`: the z-score is 0.594.

In the case of `COc1ccc([Si](C)(C)[C@H]2[C@H](CCO)O[C@@]3(C(=O)N(Cc4ccc(N5CCOC5=O)cc4)c4ccccc43)[C@@H]2C)cc1`, the z-score was -3.98.

On to `CCCC=C(CCC)[C@@H](NC(=O)c1ccco1)c1ccc(C(=O)OC)cc1`, for which the z-score is -4.76.

For the compound `CO[C@H]1O[C@H](CO)[C@@H](OC(=O)Nc2ccc(C(F)(F)F)cc2)[C@H](OC(=O)Nc2ccccc2-c2ccccc2)[C@@H]1OC(=O)Nc1ccccc1-c1ccccc1`, the z-score is -0.909.

For `CC[C@H](C)C(=O)O[C@H]1CC[C@]2(C)C3=C(CCC2C1(C)C)[C@]1(C)CC[C@H]([C@H](C)CCCC(C)C)[C@@]1(C)CC3` (stereo not given in full), the z-score was -1.06.

As for `COCCn1c(C(=O)N2CCCC2)cc2c1C[C@H]1CN(C(=O)c3ccccc3)[C@@](Cc3ccccc3)(C(=O)OC)[C@@H]21`, the z-score is -1.37.

Regarding `C[C@]1(C(=O)NCC(F)(F)F)c2ccccc2C(=O)N(Cc2ccc(OC(F)(F)F)cc2)[C@H]1c1ccc(CO)cc1`, the z-score was -1.37.

As for `CN(C)CCCNC(=O)[C@@H]1c2ccccc2C(=O)N(C2Cc3ccccc3C2)[C@H]1c1ccc(CO)cc1`, the z-score was -1.28.

As to `Cc1c(NC(=O)/C(C#N)=C/c2ccc(Cl)cc2)c(=O)n(-c2ccccc2)n1C`, the z-score was -2.03.

Consider `C=CCC(OC(C)=O)[C@@H]1[C@@H](N(Cc2ccc(-c3ccccc3)cc2)C(=O)c2cccc3ccccc23)c2cc(OCCCO)ccc2N1C(=O)c1ccc2ccccc2c1` (stereo not given in full), for which the z-score is -0.202.

As for `COCCOC(=O)N1C(=O)[C@@]2(c3ccccc31)[C@H](c1ccc(OCCO)cc1)N1[C@H](c3ccccc3)[C@H](c3ccccc3)OC(=O)[C@H]1[C@@H]2C(=O)N1CCN(c2ncccn2)CC1`, the z-score is -1.12.

As to `C=C(/C(=C/C[C@@H](OC(C)=O)c1ccccc1OCCO)c1cc(C(=O)OC)ccc1OC)C(C)C`, the z-score is -1.11.

As for `CCCC[C@H]1OB(O)C[C@H]2C1=C(COC)C[C@H]1C(=O)C=CC(=O)[C@H]12`, the z-score is -2.35.

Consider `COc1ccc(NC(=O)O[C@H]2[C@H](OC(=O)Nc3ccc4c(c3)OCO4)[C@H](OC(=O)Nc3ccc4c(c3)OCO4)[C@@H](OC)O[C@@H]2CO)cc1`, for which the z-score is -0.983.

In the case of `C=CCN1C(=O)[C@]2(O[C@H](CCO)[C@@H]([Si](C)(C)c3ccc(OC)cc3)[C@@H]2C)c2ccccc21`, the z-score is -4.37.

Consider `COC(=O)[C@]1(CO)N=C(c2ccc(OCCCO)cc2)O[C@@H]1c1ccccc1CN=[N+]=[N-]`, for which the z-score was 0.0032.

Take `COc1cccc(OC)c1C(=O)O[C@H]1[C@@H]2OC(=O)[C@H](Cc3cccc(Br)c3)C/C=C/C[C@@H](Cc3cccc(Br)c3)C(=O)O[C@H]2[C@@H](OC)O[C@@H]1CO`: the z-score is -3.88.

Regarding `COCCOC(=O)N1C(=O)[C@@]2(c3cc(C#CC4(O)CCCCCC4)ccc31)[C@H](C(=O)NC[C@H](O)c1ccccc1)[C@H]1C(=O)O[C@H](c3ccccc3)[C@H](c3ccccc3)N1[C@@H]2c1ccc(O)cc1`, the z-score was -2.8.

On to `O=C1C2C=CC(C(O)c3ccc([N+](=O)[O-])cc3)N(Nc3ccccc3)C2C(=O)N1c1ccccc1` (stereo not given), for which the z-score was -0.423.

Consider `C=C(CCCC)C(=O)CC[C@H](OC(C)=O)c1ccccc1OCCO`, for which the z-score is -2.91.

As for `C=C(COC)/C(=C/C[C@H](OC(=O)c1ccncc1)c1ccc(OCCO)cc1)c1cc(C(=O)OC)ccc1OC`, the z-score was -0.443.

On to `COC(=O)[C@@]1(Cc2ccc(OC)cc2)[C@@H]2[C@@H](CC(=O)[C@H]2CC(=O)C(=O)N2CCCC2)CN1C(=O)c1ccccc1`, for which the z-score is -2.94.

`CCOC(=O)C[C@H]1[C@H](OC(=O)c2ccc(-c3ccccc3)cc2)[C@@H](NC(=O)CC(C)C)c2cc(OCCCO)ccc2N1C(=O)Cc1ccc(OC)cc1`: the z-score is -0.194.

Regarding `C=CCN1C(=O)[C@]2(O[C@H](CCn3cc([C@H](O)c4ccccc4)nn3)[C@@H]([Si](C)(C)c3ccc(OC)cc3)[C@@H]2C)c2cc(N3C(=O)c4cccc5cccc3c45)ccc21`, the z-score was -4.46.

The values above are taken from PubChem BioAssay.
